From the supplement of paper PMC13380429
A number with no mark means an inactive call.

Test system: Vero E6 infected with SARS-CoV-2
Test: inhibition of SARS-CoV-2 cytopathic effect; higher = more antiviral protection, active = above 15
Conditions: 10000 nM; 48 h

Row | Compound | inhibition of SARS-CoV-2 cytopathic effect
1 | CC1(N2CCC(n3c([C@@H]4CCCNC4)nc4ccccc43)CC2)CCCCCCC1 | 83.5% (active)
2 | CCCCNc1nc(N)c2[nH]c(=O)n(Cc3ccc(OCCN(C)C)nc3)c2n1 | -0.44%
3 | COc1ccc([C@@H]2CC(=O)c3c(O)cc(O[C@@H]4O[C@H](CO[C@@H]5O[C@@H](C)[C@H](O)[C@@H](O)[C@H]5O)[C@@H](O)[C@H](O)[C@H]4O)cc3O2)cc1O [hesperidin] | 1.25%
4 | O=C(CSc1nc2c(c(=O)n1-c1ccccc1)SCC2)Nc1ccc(-c2ccccc2)cn1 | -2.73%
5 | CCC/C=C1\OC(=O)C2=C1CCC=C2 [ligustilide] | 5.79%
6 | C#CCN1C(C)=C(C(=O)OC)C(c2cccc([N+](=O)[O-])c2)C(C(=O)OCC)=C1C (stereo not given) | 6.77%
7 | O=C(O)c1cc(-c2ccc(F)cc2F)ccc1O [diflunisal] | 0.19%
8 | CCO[C@H]1O[C@@H]2O[C@@]3(C)CC[C@H]4[C@H](C)CC[C@@H]([C@H]1C)[C@@]24OO3 [artemotil] | 1.11%
9 | CC(C)(C)c1ccc2cc(C#N)c(C#N)cc2c1 | -3.93%
10 | CCOC(=O)c1cc(C#N)c(N2CCC(C(=O)NS(=O)(=O)Cc3ccccc3)CC2)nc1C | -2.86%
11 | O=C(c1cn(Cc2cncn2Cc2ccc(Br)cc2)cc1-c1cccc2ccccc12)N1CCOCC1 | -3.78%
12 | c1ccc(Oc2nc(NC3CCCCC3)c3[nH]cnc3n2)cc1 | -6.42%
13 | CC(C)(C)Sc1c(CC(C)(C)C(=O)O)n(Cc2ccc(Cl)cc2)c2ccc(OCc3ccc4ccccc4n3)cc12 [quiflapon] | 1.66%
14 | COc1cc(NC(=O)c2ccc(-c3ccc(Cl)cc3)o2)cc(OC)c1 | 0.71%
15 | O=C(O)C1=CCCN(CCOC(c2ccc(C(F)(F)F)cc2)c2ccc(C(F)(F)F)cc2)C1 | 0.32%
16 | Oc1cc(O)c(Cl)cn1 [gimeracil] | 1.36%
17 | Cc1nc2c(O)cccc2c(=O)[nH]1 | 4.88%
18 | CC(C)SC(=N)N [S-isopropylisothiourea] | 2.04%

Row | Compound | inhibition of SARS-CoV-2 cytopathic effect
19 | CC(=O)Oc1ccccc1C(=O)Nc1ncc([N+](=O)[O-])s1 [nitazoxanide] | 8.82%
20 | C[C@]12C=CC(=O)C=C1CC[C@@H]1[C@@H]2[C@@H](O)C[C@@]2(C)[C@H]1CC[C@]2(O)C(=O)COP(=O)(O)O [prednisolone-sodium-phosphate] | -4.78%
21 | N#Cc1c(N)nc(SCC(N)=O)c(C#N)c1-c1ccc(OCC2CC2)cc1 | 12.1%
22 | Cc1cncc(CN2CCC(=C3c4ccc(Cl)cc4CCc4cccnc43)CC2)c1 [rupatadine] | -9.2%
23 | CC(=O)N(OCc1ccccc1)[C@@H]1c2cc(C#N)ccc2OC(C)(C)[C@H]1O | 2.53%
24 | CCCCN(CCCC)CCC(O)c1cc2c(Cl)cc(Cl)cc2c2cc(C(F)(F)F)ccc12 (stereo not given) [halofantrine] | -1.68%
25 | NC(N)=O [urea] | -3.31%
26 | Cc1cc(C)nc(NS(=O)(=O)c2ccc(NC(=S)NC(=O)COc3ccc(Br)cc3Cl)cc2)n1 | 0.9%
27 | NC1CCN(c2c(F)cc3c(=O)c(C(=O)O)cn(C4CC4)c3c2Cl)C1 (stereo not given) [clinafloxacin] | 0.5%
28 | N.N.[Cl][Pt][Cl] [cisplatin] | 1.76%
29 | Cc1ccnc(NC(=O)C(C)c2cccc(C(=O)c3ccccc3)c2)c1 (stereo not given) [piketoprofen] | 3.81%
30 | COc1ccc2c(c1)c(CC(=O)O)c(C)n2C(=O)c1ccc(Cl)cc1 [indomethacin] | 0.17%
31 | c1cc(CN2CCCNCCNCCCNCC2)ccc1CN1CCCNCCNCCCNCC1 [plerixafor] | 1.12%
32 | Nc1ccc(S(=O)(=O)Nc2cnc3ccccc3n2)cc1 [sulfaquinoxaline] | 1.39%
33 | O=C1CC[C@@]2(O)[C@H]3Cc4ccc(O)c5c4[C@@]2(CCN3CC2CC2)[C@H]1O5 | 0.01%
34 | COc1ccc(OC)c(CN(C(C)=O)c2cc(F)ccc2Oc2ccccc2)c1 | 2.47%
35 | Cn1cncc1[C@@](N)(c1ccc(Cl)cc1)c1ccc2c(c1)c(-c1cccc(Cl)c1)cc(=O)n2C [tipifarnib] | -9.4%
